Sampled rows, rich in hits. Any-hit rate of the full collection: about 4.7%.
D1 potentiator: enhances dopamine response at the human D1 receptor; potentiation, % at 10 µM; 0.036% of 360,000 active; AID 504651; HEK293 TREx D1 cells, calcium flux, dopamine EC20 potentiation; in the data active = potentiation above about 30%; also: 0% is about no effect
TRHR enhancer: allosterically enhances the human TRH receptor; TRHR cells, fluo-8 calcium fluorescence, EC20 TRH enhancement; 0.66% of 360,000 active; enhancement, % at 2 µM; P34981; in the data active = enhancement above about 30%; also: 0% is about no effect
Target sequence (P34981 whole entry, looked up): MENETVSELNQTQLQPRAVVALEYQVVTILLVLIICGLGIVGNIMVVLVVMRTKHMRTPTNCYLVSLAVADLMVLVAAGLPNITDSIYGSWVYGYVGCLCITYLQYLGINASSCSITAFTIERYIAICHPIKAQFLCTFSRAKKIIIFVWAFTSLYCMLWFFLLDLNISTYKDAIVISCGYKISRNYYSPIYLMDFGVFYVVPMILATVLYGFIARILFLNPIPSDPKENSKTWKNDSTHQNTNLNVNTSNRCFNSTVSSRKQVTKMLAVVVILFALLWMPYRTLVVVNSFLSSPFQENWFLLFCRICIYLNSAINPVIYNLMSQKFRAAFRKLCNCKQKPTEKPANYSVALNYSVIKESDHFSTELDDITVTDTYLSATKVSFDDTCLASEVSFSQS
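TRHR-expressing cells loaded with fluo-8 calcium dye were read kinetically (ex 480/em 530) during compound addition, then stimulated with an EC20 of TRH (10 nM final). Enhancement of the Gq-mediated intracellular calcium response was scored.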
D1 antag: human D1 dopamine receptor antagonism; HEK293 TREx D1 cells, calcium flux, dopamine EC80; hits give low values; P21728; 3.2% of 360,000 active; activity change, negative = inhibition, % at 10 µM; in the data active = activity change below about -30%; also: % is scaled to controls: 0 for no effect and ±100 for the full control effect
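Using tetracycline-induced force-coupled D1 Hek293 cells and a calcium dye, signals were followed for 180 s after compound, then for 180 s after EC80 dopamine, to detect inhibitors.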
D1 ag: human D1 receptor agonism. P21728. HEK293 T-REx D1 cells, calcium flux, agonist mode. activation, % at 2 µM. 1% of 360,000 active. AID 504660; also: 0% is about no effect
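Agonism was scored from calcium flux recorded over 180 s (1 read/s) after pintool compound addition, following a 10-cycle baseline. Cells were inducible force-coupled HEK293 TREx D1, plated overnight at 30 C and loaded with no-wash calcium dye.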
TRHR ag: agonists of human TRH receptor; P34981; TRHR cells, calcium flux fluo-8, FDSS agonist mode; activation, % at 2 µM; 0.18% of 360,000 active; also: 0% is about no effect
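Agonist-mode FDSS calcium read (Ex 480/Em 530, 1 s cycles) in 1536-well TRHR cells with fluo-8 dye, after 10-cycle baseline and 23 nL compound addition; TRH at EC20 (10 nM final) added afterwards for the enhancer phase.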
Starred values were filed as active, the others as inactive; . = no result shown. Rule as the data show it, unless noted: active = activation above about 30%; inactive = the rest.

SMILES	D1 potentiator	TRHR enhancer	D1 antag	D1 ag	TRHR ag
Cc1cc(C)n(CCN(C)C(=O)c2cc(COc3c(F)cccc3F)on2)n1	-1	9	-50*	-1	-2
Cc1sc2nc(CSc3ccccc3)nc(N3CCN(C)CC3)c2c1C	-10	4	-42*	4	1
COc1ccc(C(OCC(O)CNCCc2ccccc2)c2ccc(OC)cc2)cc1 (stereo unspecified)	-10	9	-30*	96*	5
COC(=O)C1(C(=O)OC)NOC2C(=O)N(N(C)c3ncc(C(F)(F)F)cc3Cl)C(=O)C21 (stereo unspecified)	-2	-1	4	1	1
O=C1c2ccccc2C(=O)N1CCCCON1C(=O)c2ccccc2C1=O	-4	-1	-36*	5	0
Cc1oc(-c2ccc(C(=O)NCc3ccccc3)cc2)nc1CN1CCc2ccccc21	-1	-5	4	0	0
CCOC(=O)Cn1c(=N)n(CCOc2cccc(C)c2)c2ccccc21	-2	0	-3	14	0
COc1ccc(CC(=O)NCCc2sc(-c3cccc(F)c3)nc2C)cc1	-1	1	11	6	0
CC1CCN(CCCOc2ccc(OCc3ccccc3)cc2)CC1	-10	-1	-40*	76*	2
COCCCNC(=O)c1sc2nc3n(c(=O)c2c1C)CCC3	-1	-2	-3	0	0
O=C(NCC1CCCO1)c1cccc(NC(=O)c2ccccc2)c1 (stereo unspecified)	3	3	-31*	3	0
O=C(NCc1ccco1)c1ccc2c(c1)C(=O)c1ccccc1-2	-4	2	-31*	2	0
O=C1CSC(=S)N1/N=C/c1cc(Br)c(O)c(Br)c1	0	32*	4	422*	160*
CC(C)NC(=O)C1=CC(c2ccc3c(c2)OCO3)=NS(=O)(=O)N1C	-1	-2	-24	3	0
Cc1ccc(C(=O)COC(=O)CN2C(=O)C3C4CCC(C4)C3C2=O)cc1[N+](=O)[O-] (stereo unspecified)	-3	-3	-24	8	0
CCc1ccccc1NC(=O)N1CC(CC)Oc2ccc(Cl)cc21 (stereo unspecified)	-4	-4	9	2	0
COc1ccc(-n2cc(C(=O)NCCc3ccc(C)cc3)c3ccccc3c2=O)cc1	-3	9	-39*	5	1
CSc1ccc(C2NC(=O)c3c(sc4c3CCN(C)C4)N2)cc1 (stereo unspecified)	.	0	7	34*	-1
COc1ccc(NC(=O)c2cccc3c(=O)c4c([nH]c23)CCCC4)cc1	-4	-2	-33*	7	0
COc1cccc(/C=C/c2nc(C#N)c(N3CCN(C)CC3)o2)c1	4	1	1	2	-1
O=C(CN1CCN(c2ccc([N+](=O)[O-])cc2)CC1)Nc1ccccn1	-8	0	-14	16	0
COC(=O)C(CCSC)NC(=O)c1cc2c(n(-c3ccc(C)cc3)c1=O)CC(C)(C)CC2=O (stereo unspecified)	-1	-6	1	-3	1
O=C(NCn1ccc(=O)[nH]c1=S)c1ccccc1	4	4	-46*	0	0
O=C(COc1ccccc1-c1ccccc1)N/N=C/c1cccc2ccccc12	3	5	-1	3	1
COC(=O)/C=C1/N/C(=N\c2nc(C)cc(C)n2)N(c2ccccc2)C1=O	0	-2	-7	1	0
SMILES	D1 potentiator	TRHR enhancer	D1 antag	D1 ag	TRHR ag
CS(=O)(=O)Nc1ccccc1C(=O)Nc1cccc(Cl)c1	-1	-2	-33*	38*	3
CCOC(=O)c1c(NC(=O)COC)sc(C)c1C	0	-5	11	-1	0
CCN(c1ccccc1)S(=O)(=O)c1ccc(C(=O)Oc2ccc(C(C)=O)cc2)cc1	-9	-6	-38*	24	1
CC(=O)N1CC(C)Sc2ccc(S(=O)(=O)NCc3ccc(F)cc3)cc21 (stereo unspecified)	-2	2	-37*	11	0
CCC(=O)Nc1ccc(N/C(N)=N/c2nc(C)cc(C)n2)cc1	-5	0	-2	2	0
CC(=O)c1ccc(Nc2cc(C)nc3ccccc23)cc1	1	-4	7	0	0
COc1ccc(S(=O)(=O)N2CCC(C(=O)NC(C)c3ccccc3)CC2)cc1 (stereo unspecified)	-1	1	-1	2	0

Screening data (PubChem BioAssay)
